Hit rate of the full screen: of about 5,500 compounds, about 2,000 (36%) were called active. Not shown: some 18% with an inconclusive outcome. Cut-off read from the data, not from the text of the source: active = normalized growth mostly below about 0.91 (no sharp cut-off); inconclusive = no clear call, values can overlap the other calls; inactive = mostly above about 0.92. This is one part of the list.
Experiment: chemical genetic growth profiling, strain panel (AID 1159580);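 note: tested at 20 µM; growth read once vehicle control cultures reached saturation at 30 °C; 1 = growth at the plate median or of vehicle wells; lower values mean less growth of the strain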
Conditions: growth OD

Measured: normalized growth

CCS(=O)(=O)CCn1c([N+](=O)[O-])cnc1C
inactive: S. cerevisiae deletion strains, locus YJR075W, strain HOC1, active compounds read low 0.981 | S. cerevisiae deletion strains, locus YKL009W, strain mrt4, active compounds read low 1.04 | S. cerevisiae deletion strains, locus YKL068W, active compounds read low 1.02 | S. cerevisiae deletion strains, locus YKL085W, strain MDH1 (second series), active compounds read low 1.04 | S. cerevisiae deletion strains, locus YKL085W, strain MDH1, active compounds read low 1.04 | S. cerevisiae deletion strains, locus YKL160W, strain elf1, active compounds read low 1.03 | S. cerevisiae deletion strains, locus YKL190W, strain CNB1, active compounds read low 1.01 | S. cerevisiae deletion strains, locus YKR001C, strain vps1, active compounds read low 1.03 | S. cerevisiae deletion strains, locus YKR026C, strain gcn3, active compounds read low 0.984 | S. cerevisiae deletion strains, locus YKR091W, strain srl3, active compounds read low 0.999 | S. cerevisiae deletion strains, locus YLL001W, strain dnm1, active compounds read low 0.993 | S. cerevisiae deletion strains, locus YLL026W, active compounds read low 1.01 | S. cerevisiae deletion strains, locus YLL041C, strain sdh2, active compounds read low 0.993 | S. cerevisiae deletion strains, locus YLR027C, strain aat2, active compounds read low 0.997 | S. cerevisiae deletion strains, locus YLR039C, strain RIC1, active compounds read low 1.07 | S. cerevisiae deletion strains, locus YLR058C, strain SHM2, active compounds read low 1.01 | S. cerevisiae deletion strains, locus YLR102C, strain apc9, active compounds read low 1.01 | S. cerevisiae deletion strains, locus YLR113W, strain HOG1, active compounds read low 0.938 | S. cerevisiae deletion strains, locus YLR221C, strain rsa3, active compounds read low 0.989 | S. cerevisiae deletion strains, locus YLR258W, strain gsy2, active compounds read low 1.01 | S. cerevisiae deletion strains, locus YLR262C, strain YPT6 (second series), active compounds read low 0.967 | S. cerevisiae deletion strains, locus YLR262C, strain YPT6, active compounds read low 1.1 | S. cerevisiae deletion strains, locus YLR268W, strain sec22, active compounds read low 1.01 | S. cerevisiae deletion strains, locus YLR320W, strain mms22, active compounds read low 0.972 | S. cerevisiae deletion strains, locus YLR330W, strain CHS5, active compounds read low 1.01 | S. cerevisiae deletion strains, locus YLR342W, strain FKS1 (second series), active compounds read low 1.06 | S. cerevisiae deletion strains, locus YLR342W, strain FKS1, active compounds read low 1.02 | S. cerevisiae deletion strains, locus YLR357W, strain rsc2, active compounds read low 0.999 | S. cerevisiae deletion strains, locus YLR370C, strain arc18, active compounds read low 1 | S. cerevisiae deletion strains, locus YLR371W, strain rom2, active compounds read low 1.01 | S. cerevisiae deletion strains, locus YLR384C, strain iki3, active compounds read low 1.01 | S. cerevisiae deletion strains, locus YLR418C, strain cdc73, active compounds read low 1.03 | S. cerevisiae deletion strains, locus YML016C, strain PPZ1, active compounds read low 1.01 | S. cerevisiae deletion strains, locus YML032C, strain rad52, active compounds read low 1.03 | S. cerevisiae deletion strains, locus YML120C, strain ndi1, active compounds read low 1 | S. cerevisiae deletion strains, locus YML124C, strain tub3, active compounds read low 1 | S. cerevisiae deletion strains, locus YMR058W, strain fet3, active compounds read low 1 | S. cerevisiae deletion strains, locus YMR078C, strain ctf18, active compounds read low 1.01 | S. cerevisiae deletion strains, locus YMR125W, strain sto1, active compounds read low 0.976 | S. cerevisiae deletion strains, locus YMR129W, active compounds read low 0.98 | S. cerevisiae deletion strains, locus YMR205C, strain PFK2, active compounds read low 0.988 | S. cerevisiae deletion strains, locus YMR223W, strain ubp8, active compounds read low 1.04 | S. cerevisiae deletion strains, locus YMR231W, strain pep5, active compounds read low 0.991 | S. cerevisiae deletion strains, locus YMR263W, strain SAP30, active compounds read low 1.02 | S. cerevisiae deletion strains, locus YMR307W, strain GAS1, active compounds read low 1.21 | S. cerevisiae deletion strains, locus YNL067W, strain RPL9B, active compounds read low 1.02 | S. cerevisiae deletion strains, locus YNL071W, strain lat1, active compounds read low 0.982 | S. cerevisiae deletion strains, locus YNL128W, strain TEP1, active compounds read low 1.02 | S. cerevisiae deletion strains, locus YNL153C, strain GIM3, active compounds read low 1.01 | S. cerevisiae deletion strains, locus YNL183C, strain NPR1, active compounds read low 0.915 | S. cerevisiae deletion strains, locus YNL209W, strain ssb2, active compounds read low 0.987 | S. cerevisiae deletion strains, locus YNL233W, strain BNI4, active compounds read low 1.02 | S. cerevisiae deletion strains, locus YNL248C, strain rpa49, active compounds read low 1.01 | S. cerevisiae deletion strains, locus YNL250W, strain rad50, active compounds read low 1.02 | S. cerevisiae deletion strains, locus YNL271C, strain bni1, active compounds read low 1.02 | S. cerevisiae deletion strains, locus YNL298W, strain CLA4, active compounds read low 1.03 | S. cerevisiae deletion strains, locus YNL307C, strain MCK1, active compounds read low 1.05 | S. cerevisiae deletion strains, locus YNL322C, strain KRE1 (second series), active compounds read low 1.01 | S. cerevisiae deletion strains, locus YNL322C, strain KRE1, active compounds read low 1.01 | S. cerevisiae deletion strains, locus YNR049C, strain mso1, active compounds read low 0.997 | S. cerevisiae deletion strains, locus YNR052C, strain pop2, active compounds read low 1.01 | S. cerevisiae deletion strains, locus YOL006C, strain TOP1, active compounds read low 1.04 | S. cerevisiae deletion strains, locus YOL012C, strain htz1 0.976 | S. cerevisiae deletion strains, locus YOL147C, strain pex11, active compounds read low 1 | S. cerevisiae deletion strains, locus YOR001W, strain rrp6, active compounds read low 0.971 | S. cerevisiae deletion strains, locus YOR061W, strain CKA2, active compounds read low 1.01 | S. cerevisiae deletion strains, locus YOR069W, strain VPS5, active compounds read low 1 | S. cerevisiae deletion strains, locus YOR070C, strain gyp1, active compounds read low 1.01 | S. cerevisiae deletion strains, locus YOR080W, strain dia2, active compounds read low 1.01 | S. cerevisiae deletion strains, locus YOR083W, strain WHI5, active compounds read low 1 | S. cerevisiae deletion strains, locus YOR106W, strain vam3, active compounds read low 1.02 | S. cerevisiae deletion strains, locus YOR136W, strain idh2, active compounds read low 1.02 | S. cerevisiae deletion strains, locus YOR144C, strain elg1, active compounds read low 1.01 | S. cerevisiae deletion strains, locus YOR184W, strain ser1, active compounds read low 1.07 | S. cerevisiae deletion strains, locus YOR231W, strain MKK1, active compounds read low 0.962 | S. cerevisiae deletion strains, locus YOR265W, strain rbl2, active compounds read low 0.994 | S. cerevisiae deletion strains, locus YOR270C, strain vph1, active compounds read low 0.977 | S. cerevisiae deletion strains, locus YOR290C, strain snf2, active compounds read low 1.02 | S. cerevisiae deletion strains, locus YOR316C, strain cot1, active compounds read low 1.02 | S. cerevisiae deletion strains, locus YPL051W, strain arl3, active compounds read low 1.03 | S. cerevisiae deletion strains, locus YPL055C, strain LGE1, active compounds read low 1.06 | S. cerevisiae deletion strains, locus YPL078C, strain atp4, active compounds read low 1.01 | S. cerevisiae deletion strains, locus YPL106C, strain sse1, active compounds read low 0.994 | S. cerevisiae deletion strains, locus YPL240C, strain hsp82, active compounds read low 0.991 | S. cerevisiae deletion strains, locus YPL241C, strain CIN2, active compounds read low 1.01 | S. cerevisiae deletion strains, locus YPL256C, strain CLN2, active compounds read low 0.973 | S. cerevisiae deletion strains, locus YPR119W, strain clb2, active compounds read low 1 | S. cerevisiae deletion strains, locus YPR141C, strain kar3, active compounds read low 1.02 | S. cerevisiae deletion strains, locus YPR163C, strain tif3, active compounds read low 1.01 | S. cerevisiae deletion strains, locus YPR167C, strain met16, active compounds read low 1.02 | S. cerevisiae deletion strains, strain wtn01, active compounds read low 1 | S. cerevisiae strains, strain wild type, active compounds read low 1.05

Reference: PubChem BioAssay AID1159580 (chemical genetic matrix, 2015)
